In paper PMC4336329 (PLoS ONE, 2015):
In all, about 310,000 compounds went through this assay and about 2,200 (0.71%) showed an effect of 50% or more. The effect is printed as a negative number. The full list was thinned out, with strong results kept by preference.

target: human ether-à-go-go-related gene (hERG) potassium channel (human, UniProt Q12809); assay: primary screen, population patch clamp on CHO cells stably expressing hERG; higher = less effect of the substance
Sequence (Q12809 whole entry, looked up): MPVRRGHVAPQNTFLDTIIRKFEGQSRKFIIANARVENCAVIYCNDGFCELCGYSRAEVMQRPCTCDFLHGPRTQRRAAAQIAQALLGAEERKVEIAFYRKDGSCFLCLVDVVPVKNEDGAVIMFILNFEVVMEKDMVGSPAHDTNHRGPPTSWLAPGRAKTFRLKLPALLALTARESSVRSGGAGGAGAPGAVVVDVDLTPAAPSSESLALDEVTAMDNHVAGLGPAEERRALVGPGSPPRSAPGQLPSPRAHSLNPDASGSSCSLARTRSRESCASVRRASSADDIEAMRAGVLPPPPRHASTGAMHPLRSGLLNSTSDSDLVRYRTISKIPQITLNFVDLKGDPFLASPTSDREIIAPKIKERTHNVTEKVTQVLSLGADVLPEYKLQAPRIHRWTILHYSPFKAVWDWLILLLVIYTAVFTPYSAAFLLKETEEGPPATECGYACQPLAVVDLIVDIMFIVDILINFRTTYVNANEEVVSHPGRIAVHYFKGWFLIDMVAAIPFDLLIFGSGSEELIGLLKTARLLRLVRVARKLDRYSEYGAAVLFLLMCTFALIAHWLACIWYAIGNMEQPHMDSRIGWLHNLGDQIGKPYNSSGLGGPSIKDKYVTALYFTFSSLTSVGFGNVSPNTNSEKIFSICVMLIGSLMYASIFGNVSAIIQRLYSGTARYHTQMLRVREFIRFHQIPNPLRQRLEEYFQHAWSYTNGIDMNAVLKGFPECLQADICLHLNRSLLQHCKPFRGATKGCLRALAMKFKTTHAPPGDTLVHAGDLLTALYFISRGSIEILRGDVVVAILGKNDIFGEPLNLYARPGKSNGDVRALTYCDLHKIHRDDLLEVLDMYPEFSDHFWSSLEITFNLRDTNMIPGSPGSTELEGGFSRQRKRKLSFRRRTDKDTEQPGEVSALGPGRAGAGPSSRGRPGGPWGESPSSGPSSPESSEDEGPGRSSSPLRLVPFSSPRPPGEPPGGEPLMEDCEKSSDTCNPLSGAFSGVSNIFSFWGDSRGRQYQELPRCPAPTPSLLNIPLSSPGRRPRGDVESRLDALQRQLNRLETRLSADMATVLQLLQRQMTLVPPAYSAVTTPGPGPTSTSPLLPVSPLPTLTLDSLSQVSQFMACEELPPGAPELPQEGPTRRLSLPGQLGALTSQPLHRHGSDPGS

Row | Structure (SMILES) | hERG current change (%, negative = inhibition) at 1uM [%]
1 | CC(=O)c1cccc(Nc2cc(C)nc3c(C)cccc23)c1.Cl | -16.9
2 | c1cnc2ccc(C(c3nnnn3C3CCCCC3)N3CCN(C4CCCCC4)CC3)cc2c1 (stereo not shown) | -87
3 | CC(=O)NC(NC(C)=O)c1ccc(Br)cc1 | -1.9
4 | O=C(c1ccco1)N1CCN(C(=O)c2ccc(-c3cccc(C(F)(F)F)c3)o2)CC1 | -63.5
5 | CCCNC(=O)c1ccc(N2CC3CC(C2)c2cccc(=O)n2C3)c(NC(=O)Nc2ccc(CC)cc2)c1 (stereo not shown) | -56.1
6 | COc1cc(O)c(C(CCN2CCOCC2)c2ccc3c(c2)OCO3)c(OC)c1 (stereo not shown) | -45.7
7 | CC(C)CCN1CCN(Cc2cccn2-c2cccnc2)CC1CCO (stereo not shown) | -9.84
8 | Clc1ccc2[nH]c3c(NCC4CCCO4)ncnc3c2c1 (stereo not shown) | -3.05
9 | O=C(COn1nnc2ccc(Cl)cc21)NCc1ccccc1 | 0.51
10 | Cc1ccc(SCCOCCN2CCc3ccccc3C2)cc1 | -6.57
11 | Cc1ccccc1SC1CCN(Cc2nc(C3CC3)no2)CC1 | -1.23
12 | CCn1c(=O)c(C(=O)CN2CCOCC2)c(N)n(Cc2ccccc2)c1=O | -0.674
13 | CC(C)C(=O)Nc1ccc2c(c1)oc1ccccc12 | 11.8
14 | OC(COc1ccc(OCC(O)CN2CCN(Cc3ccccc3)CC2)cc1)CN1CCN(Cc2ccccc2)CC1 (stereo not shown) | 6.14
15 | COc1ccc(N(C(=O)c2ccc(F)cc2)C2=CC3CCC(C2)N3C)cc1.Cl (stereo not shown) | -50.3
16 | CCN(CC)S(=O)(=O)c1cccc(C(=O)Nc2ccc(C#N)cc2)c1 | -74
17 | O=C(O)c1ccccc1NS(=O)(=O)c1ccccc1C(F)(F)F | 5.14
18 | CC12CN3CC(C)(CN(C1)C3c1ccccc1)C2O (stereo not shown) | 9.98
19 | Cl.OCCCN1CCN(CCCOc2ccccc2-c2ccccc2)CC1 | -57.7
20 | Cc1c(C(=O)O)c(C(=O)O)nc2ccc(N3CCOCC3)cc12 | 10.3
21 | Cc1ccc(OCC(O)Cn2c(=N)n(Cc3ccccc3)c3ccccc32)cc1.Cl (stereo not shown) | -61
22 | CN(CC#CCC(c1ccccc1)c1ccccc1)C(C)(C)C.Cl | -56.4
23 | CCN1CCN(P2(=O)C=C(c3ccccc3)OC(c3ccccc3)=C2)CC1 | -86.5

Row | Structure (SMILES) | hERG current change (%, negative = inhibition) at 1uM [%]
24 | CCOC(=O)C1CCN(S(=O)(=O)c2cc(F)ccc2OC)CC1 | 8.83
25 | O=C(c1nn(Cc2ccccc2)c(=O)c2ccccc12)N1CCN(c2ccccn2)CC1 | -14.5
26 | C(=C\c1ccccc1)/CSc1nnc(-c2cccnc2)n1Cc1ccco1 | -51.9
27 | COc1ccc(-n2cc(CNC3CCC(O)CC3)c(-c3cccc(F)c3)n2)cc1 (stereo not shown) | 4.86
28 | COc1ccc(/C(C)=N/Nc2ccc(C(=O)O)cc2)cc1OC.O=S(=O)(O)O | 11.7
29 | CC1CCCC(N2CCN(C(=O)c3cccc(F)c3)CC2)C1.O=C(O)C(=O)O (stereo not shown) | 8.59
30 | Cl.O=C(c1ccco1)N(CCCN1CCOCC1)c1nc(-c2ccc(Cl)cc2)cs1 | -5.41
31 | COc1cc2oc3ccccc3c2cc1N(CC(=O)N(C)C)S(=O)(=O)c1ccccc1 | 0.641
32 | COc1ccc(CCn2c(=N)c(C(=O)NCCN3CCOCC3)cc3c(=O)n4ccccc4nc32)cc1OC | 10.4
33 | COc1ccc(S(=O)(=O)N2CCCCCC2)cc1C(=O)N(C)Cc1ccccc1F | 6.9
34 | Cc1ccc(-n2nc(C)c3c2OC(N)=C(C#N)C3c2cccs2)cc1 (stereo not shown) | 9.08
35 | CCOc1ccc(N(CC(=O)NCc2ccccc2)S(=O)(=O)c2ccc(C)cc2)cc1 | 6.54
36 | Cc1nn(CC(=O)Nc2c(C)n(C)n(-c3ccccc3)c2=O)c(C)c1[N+](=O)[O-] | 8.99
37 | Br.CCn1c(=N)n(CC(=O)c2ccc(OC)cc2)c2ccccc21 | -0.629
38 | N#Cc1ccc(NC(=O)c2cc(S(=O)(=O)N3CCOCC3)ccc2N2CCCC2)cc1 | -58.9
39 | O=C(O)C1C2C=CC(C2)C1C(=O)NCc1ccoc1 (stereo not shown) | 14.3
40 | COc1ccc(-n2nnnc2SCC(=O)c2ccc(O)c(O)c2)cc1 | 1.49
41 | COc1cccc(CN2CCCN(S(=O)(=O)c3ccc(Br)cc3)CC2)c1 | -22.3
42 | CCn1c(SCC(=O)Nc2nc(C)c(C)s2)nnc1-c1cccs1 | -62.5
43 | Cc1sc(-c2ccccn2)nc1OC(=O)c1ccc(F)cc1F | 16.2
44 | CCOC(=O)C1=C(N)OC2=C(C(=O)CC(C)(C)C2)C1c1ccco1 (stereo not shown) | -7.98
45 | O=C(NCCc1nc2ccccc2[nH]1)/C(=C/c1ccc2c(c1)OCO2)NC(=O)c1ccc(Cl)cc1Cl | -73.9
46 | Cc1cc2oc(=O)cc(CN3CCC(C)CC3)c2cc1C | 12.8

Row | Structure (SMILES) | hERG current change (%, negative = inhibition) at 1uM [%]
47 | O=C(CCS(=O)(=O)Cc1ccccc1)N1CCc2ccccc2C1 | 8.69
48 | O=C(NCC(=O)N(c1ccccc1)C(C(=O)NCC1CCCO1)c1ccccc1)c1ccco1 (stereo not shown) | 13.9
49 | COc1ccc(CC(=O)N2CCC(n3nccc3NC(=O)C3CC3)CC2)cc1 | 13.3
50 | COc1ccc2c(c1)sc(N)[n+]2Cc1cc(C)cc2cccnc12.[Br-] | -26.5
51 | O=C(CCn1c(=O)[nH]c2ccsc2c1=O)N1CCN(c2cccc(Cl)c2)CC1 | -6.52
52 | O=C(c1ccco1)N1CCN(c2ccnc3cc(Cl)ccc23)CC1 | -63.6
53 | Cc1ccc2c(c1)nnn2C1CCN(CC(=O)Nc2ccc(F)cc2)CC1 | -20.7
54 | Cc1ccc(OCC(O)CN2CCN(CC(O)COc3ccc(C)cc3Cl)CC2)c(Cl)c1 (stereo not shown) | -5.75
55 | COc1ccccc1CN1CCC(CNS(=O)(=O)c2cc(-c3cc(C)no3)ccc2OC)CC1 | -33.2
56 | O=C(C1CCN(C2CCN(C/C(Cl)=C/c3ccccc3)CC2)CC1)N1CCOCC1 | -33.8
57 | COC(=O)C1CC(Cl)CN1c1ncc(C(F)(F)F)cc1Cl (stereo not shown) | 15.5
58 | O=C(Cn1cncc1-c1ccc([N+](=O)[O-])cc1)Nc1ccccc1F | -0.387
59 | O=C(Nc1ccnn1C1CCN(C2CCC2)CC1)c1ccccc1 | 16.6
60 | CN(CCc1ccccc1)C1CCCN(S(=O)(=O)c2cccc(F)c2)C1 (stereo not shown) | -2.76
61 | CCOc1ccc(CN2CCN(C/C=C/c3ccc(OC)cc3)CC2CCO)cc1 (stereo not shown) | -77.1
62 | CCn1cc(CN2CCC(C(=O)Nc3cccc(-c4cccc(F)c4)c3)CC2)cn1 | -29.2
63 | COc1ccc(NC(=O)NC2CC3CCCC(C2)N3Cc2ccccc2)cc1 (stereo not shown) | -17.4
64 | COc1cccc(C(=O)C2CCCN(Cc3cccc(C)n3)C2)c1 (stereo not shown) | -30.1
65 | C=CCN1C(=O)C(CC(=O)NCC)SC1=Nc1ccccc1CC (stereo not shown) | 11.7
66 | CCn1cc(-c2nnnn2-c2ccc(Cl)cc2)c(=O)c2ccccc21 | -16.3
67 | CCCOc1ccc(C(O)(CCC)CCN2CCCCC2)cc1 (stereo not shown) | -25.4
68 | COc1ccccc1C(=O)Nn1c(C2CCC2)nc2ccccc2c1=O | 4.52
69 | Cc1ccc(-c2nc3ccccc3c(=O)n2-c2ncccc2C)cc1 | 0.712

Row | Structure (SMILES) | hERG current change (%, negative = inhibition) at 1uM [%]
70 | C(=N\n1cnnc1)/c1cccs1 | 5.5
71 | CCCc1cc(C(=O)Nc2cc(Br)ccc2O)no1 | 18.4
72 | O=C(NNC(=O)c1cccs1)c1ccccc1 | 5.51
73 | COc1ccc(NC(=O)CCN2CCN(S(=O)(=O)c3ccc(Cl)cc3)CC2)cc1 | 2.03
74 | Fc1cccc(Cl)c1Cn1nnc2c(N3CCC4(CC3)OCCO4)ncnc21 | 13.7
75 | NNC(=O)c1nc(-c2ccccc2)n2c1CCCCC2 | 0.842
76 | Cc1ccccc1Cn1c(=O)n(CCC(=O)NCc2ccc3c(c2)OCO3)c(=O)c2ccccc21 | 16.7
77 | CCOc1ccccc1OCC(=O)O | 12.1
78 | O=C(c1cc2cc([N+](=O)[O-])ccc2oc1=O)N1CCOCC1 | 7.86
79 | Br.CCCCCCCCCCn1c2c(c(=N)c3c1CCC3)CCC2 | -71.7
80 | CSc1ccc(CN2CCN(C(=O)COc3ccc(C)cc3)CC2)cc1.O=C(O)C(=O)O | -19.3
81 | CCCN1CCC(=O)N([C@H](COc2ccccc2)CC(C)C)CC1 | -48.1
82 | O=C(c1ccc(-n2cccc2)cc1)N1CCN(Cc2ccccc2)CC1 | -59.9
83 | Cn1c2ccccc2c2c(C(=O)NCc3ccco3)cn(C3CCCCC3)c(=O)c21 | 7.44
84 | CC1CN(C(=O)c2c([N+](=O)[O-])cnn2C)CC(C)O1 (stereo not shown) | 1.78
85 | Cc1cccc(OCC(=O)Nc2ccc(C(=O)NCC(C)C)cc2)c1 | 4.42
86 | O=C1NC(=O)C(CCc2ccncc2)(C2CCCCC2)C(=O)N1 | 11.2
87 | CC1CN(c2ccc([N+](=O)[O-])c(N3CCCCC3)c2)CCN1 (stereo not shown) | 8.07
88 | Cc1cc(CN2CCCC(CNC(=O)c3ccc(F)cc3)C2)cc(C)c1O (stereo not shown) | -14.5
89 | COc1cc(NC(=O)C2CC(=O)N(Cc3ccco3)C2)cc(OC)c1 (stereo not shown) | 2.39
90 | CCC(=O)/C=C1/Sc2ccccc2N1CC | 10.1
91 | COc1ccc(CCNC(=O)C(C)n2nc(C)n3c(cc4occc43)c2=O)cc1OC (stereo not shown) | 12.2
